Results: PubChem BioAssay (NCATS)
Records with an inconclusive call do not appear. Entries that show only a call come without a potency. A number with no mark means an inactive call. Calls of active or inactive are those of the source. The call rests on the fitted dose curve; in most records, active means well fitted curve in the direction sought with a large enough effect; inconclusive means small, poorly fitted or top-dose-only effect, or another doubt; inactive means no such curve, though single readings can be large; an effect the other way counts as inactive or inconclusive.

What was measured:
[1] = molecular target: Rap guanine nucleotide exchange factor 3 (Homo sapiens) (UniProt O95398); experiment: Confirmatory qHTS for antagonist of cAMP-regulated guanine nucleotide exchange factor 3 (EPAC1) (AID 1645880); conditions: EPAC1 Rap1B-BODIPY-GDP exchange, fluorescence; activity, negative = inhibition: at 115 µM (top of the series); further: nearly all actives have a fitted effect of over 55% in size
In short: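 Released BODIPY-GDP fluoresces less than Rap1-bound BODIPY-GDP; the signal is followed at 480/540 nm at 5-min intervals over 30 min, after 5 min at room temperature. Reactions contain 100 nM EPAC1, 250 nM RAP1B-BODIPY-GDP and 50 uM GDP; results are normalized to ATA and DMSO.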

[2] = molecular target: Rap guanine nucleotide exchange factor 3 (Homo sapiens) (UniProt O95398); experiment: Confirmatory qHTS for agonist of cAMP-regulated guanine nucleotide exchange factor 3 (EPAC1) (AID 1645881); further: nearly all actives have a fitted effect of over 75% in size;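 on activation: EPAC1 catalysed release of BODIPY-GDP from Rap1B seen as fluorescence loss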
[3] = molecular target: Rap guanine nucleotide exchange factor 4 (Homo sapiens) (UniProt Q8WZA2); experiment: Confirmatory qHTS for agonist of cAMP-regulated guanine nucleotide exchange factor 4 (EPAC2) (AID 1645884);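 further: nucleotide exchange releases bodipy-GDP from Rap1 and this lowers its fluorescence; nearly all actives have a fitted effect of over 65% in size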
[4] = molecular target: Rap guanine nucleotide exchange factor 4 (Homo sapiens) (UniProt Q8WZA2); experiment: Confirmatory qHTS for antagonist of cAMP-regulated guanine nucleotide exchange factor 4 (EPAC2) (AID 1645885); further: nearly all actives have a fitted effect of over 25% in size
[5] = molecular target: Rap guanine nucleotide exchange factor 3 (Homo sapiens) (UniProt O95398); experiment: Counterscreen qHTS for agonist of cAMP-regulated guanine nucleotide exchange factor 3 (EPAC1) (AID 1645889); further: nearly all actives have a fitted effect of over 40% in size
In short: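 Measured: fluorescence of BODIPY-GDP bound to Rap1B, which falls as exchange proceeds. Conditions include 50 uM competing GDP, 5 and 30 min reads, and a later cAMP challenge for antagonist detection.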
Potency means the concentration at half of the fitted maximal effect.

Rap guanine nucleotide exchange factor 4 (Homo sapiens), sequence (Q8WZA2 whole entry, looked up): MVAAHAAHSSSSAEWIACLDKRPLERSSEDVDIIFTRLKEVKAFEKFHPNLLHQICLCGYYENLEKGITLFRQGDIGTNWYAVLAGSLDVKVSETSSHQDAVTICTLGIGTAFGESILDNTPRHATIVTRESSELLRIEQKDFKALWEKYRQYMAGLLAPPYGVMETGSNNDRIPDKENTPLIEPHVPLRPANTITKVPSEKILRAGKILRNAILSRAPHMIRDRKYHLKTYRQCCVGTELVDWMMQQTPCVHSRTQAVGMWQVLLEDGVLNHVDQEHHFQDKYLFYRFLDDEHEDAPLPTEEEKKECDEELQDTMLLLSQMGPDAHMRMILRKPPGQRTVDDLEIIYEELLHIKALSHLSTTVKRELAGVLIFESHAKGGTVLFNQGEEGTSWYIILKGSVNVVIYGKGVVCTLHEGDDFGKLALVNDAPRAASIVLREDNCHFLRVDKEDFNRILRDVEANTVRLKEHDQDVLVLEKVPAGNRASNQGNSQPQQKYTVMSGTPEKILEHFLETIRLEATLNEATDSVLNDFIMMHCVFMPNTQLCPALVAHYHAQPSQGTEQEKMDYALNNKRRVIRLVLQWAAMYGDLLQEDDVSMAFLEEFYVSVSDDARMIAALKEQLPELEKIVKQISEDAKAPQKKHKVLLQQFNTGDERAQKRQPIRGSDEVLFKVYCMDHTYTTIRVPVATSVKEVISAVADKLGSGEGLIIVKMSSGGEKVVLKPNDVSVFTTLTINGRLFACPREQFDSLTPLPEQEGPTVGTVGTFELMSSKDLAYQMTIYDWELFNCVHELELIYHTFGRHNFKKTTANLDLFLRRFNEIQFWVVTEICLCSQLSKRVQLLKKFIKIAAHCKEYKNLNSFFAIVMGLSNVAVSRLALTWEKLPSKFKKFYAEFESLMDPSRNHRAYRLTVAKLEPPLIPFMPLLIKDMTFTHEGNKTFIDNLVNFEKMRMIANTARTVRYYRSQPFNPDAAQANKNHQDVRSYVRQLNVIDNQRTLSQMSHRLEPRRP
Rap guanine nucleotide exchange factor 3 (Homo sapiens), sequence (O95398 whole entry, looked up): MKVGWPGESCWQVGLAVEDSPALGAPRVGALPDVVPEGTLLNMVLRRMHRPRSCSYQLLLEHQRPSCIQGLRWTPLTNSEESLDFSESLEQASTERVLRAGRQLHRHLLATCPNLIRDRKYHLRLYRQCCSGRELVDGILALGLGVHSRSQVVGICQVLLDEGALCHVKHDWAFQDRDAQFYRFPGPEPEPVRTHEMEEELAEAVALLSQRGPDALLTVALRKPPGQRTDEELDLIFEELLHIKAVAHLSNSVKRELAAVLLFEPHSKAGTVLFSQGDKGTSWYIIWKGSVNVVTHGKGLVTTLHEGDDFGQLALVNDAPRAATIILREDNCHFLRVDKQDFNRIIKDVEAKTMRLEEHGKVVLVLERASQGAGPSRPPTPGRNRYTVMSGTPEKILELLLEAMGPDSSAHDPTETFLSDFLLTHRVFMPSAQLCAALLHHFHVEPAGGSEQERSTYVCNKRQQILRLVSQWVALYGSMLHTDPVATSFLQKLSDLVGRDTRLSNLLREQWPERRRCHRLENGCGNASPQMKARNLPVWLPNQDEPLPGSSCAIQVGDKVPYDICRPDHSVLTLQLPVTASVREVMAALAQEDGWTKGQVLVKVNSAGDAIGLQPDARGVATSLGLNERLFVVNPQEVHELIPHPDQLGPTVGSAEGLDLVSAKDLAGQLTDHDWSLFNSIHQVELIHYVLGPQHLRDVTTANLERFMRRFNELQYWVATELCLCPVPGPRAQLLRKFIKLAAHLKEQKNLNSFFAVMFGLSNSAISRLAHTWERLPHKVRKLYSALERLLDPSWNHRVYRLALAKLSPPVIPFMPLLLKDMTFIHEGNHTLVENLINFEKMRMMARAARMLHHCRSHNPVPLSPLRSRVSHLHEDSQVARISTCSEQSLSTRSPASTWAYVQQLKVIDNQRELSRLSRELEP

| SMILES | Potency [1] | Potency [2] | Potency [3] | Potency [4] | Potency [5] | activation [3] | activation [5] |
| --- | --- | --- | --- | --- | --- | --- | --- |
| Cc1ccc(CNC(=O)c2c[nH]n3c(=O)c(Cc4ccc(F)cc4Cl)c(C)nc23)cc1 | 67.5 µM (active) | inactive | inactive | inactive | inactive |  |  |
| COc1cc(NC(=O)c2cnc(N)s2)cc(C(=O)Nc2cccc(C(F)(F)F)c2)c1 | 12.6 µM (active) | inactive |  | inactive |  | 5.57% [at 17.1 µM, percent relative to cAMP agonist control] | 16.6% [at 30.8 µM] |
| CC(C)(C)c1c(Cl)c(O)c(-c2ccccc2)c(=O)n1-c1ccccc1 | 23.9 µM (active) | inactive | inactive | inactive | inactive |  |  |
| Cc1ccc(-c2c3c(=O)n(C)c(=O)n(C)c3c3c(C(F)(F)F)nc4ccccc4n23)cc1 | inactive | inactive | inactive | inactive | inactive |  |  |
| COc1ccc(C(CC(=O)N2CCCC2)c2ccc(F)cc2)cc1 (stereo not given) | inactive | inactive |  | inactive |  | 0% [at 17.1 µM, percent relative to cAMP agonist control] | 0.37% [at 30.8 µM] |
| CC(=O)c1cccc(NC(=O)c2c(-c3ccccc3)c(-c3ccccc3)nn(C)c2=O)c1 | inactive | inactive | inactive | inactive | inactive |  |  |
| CCCN(CCC)c1nc(-c2ccccn2)nc2ccccc12 | inactive | inactive |  | inactive |  | -0.687% [at 17.1 µM, percent relative to cAMP agonist control] | 0.395% [at 30.8 µM] |
| COc1cc(CCc2ccccc2)c(C(=O)O)c(O)c1C/C=C(/C)CCC=C(C)C | 42.6 µM (active) | inactive | inactive | 75.7 µM (active) | inactive |  |  |
| CCOc1ccc(/C=C2\SC(=S)N(NS(=O)(=O)c3ccc(C)cc3)C2=O)cc1OC | 56.2 µM (active) | inactive |  | inactive |  | 5.33% [at 17.1 µM, percent relative to cAMP agonist control] | -1.1% [at 30.8 µM] |
| COc1cc(C(=O)NCC(=O)N/N=C(\C)Cc2ccccc2)cc(OC)c1OC | inactive | inactive | inactive | inactive | inactive |  |  |
| CCC(=O)NC(c1ccc(C)cc1)c1ccc2cccnc2c1O (stereo not given) | inactive | inactive | inactive | 5.36 µM (active) | inactive |  |  |
| Cc1ccc(S(=O)(=O)N2[C@@H](c3ccccc3)C(C(=O)O)=CC[C@H]2c2ccc(C(C)C)cc2)cc1 | 75.7 µM (active) | inactive | inactive | inactive | inactive |  |  |
| CSc1ccc(C2C(C(=O)c3ccco3)=C(O)C(=O)N2c2nnc(SC)s2)cc1 (stereo not given) | 33.8 µM (active) | inactive | inactive | 19 µM (active) | inactive |  |  |
| Cc1cc(C)n(CCOc2ccc(Br)cc2)n1 | inactive | inactive |  | inactive |  | 1.04% [at 17.1 µM, percent relative to cAMP agonist control] | 4.02% [at 30.8 µM] |
| COC(=O)Cc1c(C)c2ccc(OC(=O)c3ccco3)cc2oc1=O | inactive | inactive |  | inactive |  | 7.89% [at 17.1 µM, percent relative to cAMP agonist control] | 4.06% [at 30.8 µM] |
| O=[N+]([O-])c1ccc(N/N=C2/CCCCC2c2ccccn2)cc1 (stereo not given) | inactive | inactive |  | inactive |  | 2.03% [at 17.1 µM, percent relative to cAMP agonist control] | -3.04% [at 30.8 µM] |
| CCOc1cc(/C=C(\C#N)C(=O)Nc2cccc(C(=O)O)c2)cc(Br)c1OC(=O)c1ccc(OC)cc1 | 42.6 µM (active) | inactive | inactive | 12 µM (active) | inactive |  |  |
| COc1ccc(N2CCN(CCCNC(=O)c3ccc4nc(CCc5ccccc5)oc4c3)CC2)cc1 | inactive | inactive | inactive | inactive | inactive |  |  |
| COc1cccc(C(=O)C(CCC#N)c2ccccc2)c1 (stereo not given) | inactive | inactive | inactive | inactive | inactive |  |  |
| Cc1cc(OC(C)C(=O)NCc2ccccn2)c2c(C)c(Cc3ccccc3)c(=O)oc2c1 (stereo not given) | 47.8 µM (active) | inactive | inactive | inactive | inactive |  |  |
| CCCC(=O)N=C1SC2CS(=O)(=O)CC2N1c1ccc(CC)cc1 (stereo not given) | inactive | inactive |  | inactive |  | -7.85% [at 17.1 µM, percent relative to cAMP agonist control] | -1.33% [at 30.8 µM] |
| O=C(NCCS(=O)(=O)N1CCc2ccccc2C1)c1ccccc1 | inactive | inactive | inactive | inactive | inactive |  |  |
| CC(=O)/C(C#N)=C1\NC(=O)C(Cc2cc(Cl)ccc2Cl)S1 (stereo not given) | 44.7 µM (active) | inactive |  | inactive |  | 4.95% [at 17.1 µM, percent relative to cAMP agonist control] | 2.87% [at 30.8 µM] |
| O=C1NC(=S)S/C1=C\C=C\c1ccc([N+](=O)[O-])o1 | 8.49 µM (active) | inactive | inactive | inactive | inactive |  |  |
| N#CCOC(=O)[C@H](Cc1c[nH]c2ccccc12)NS(=O)(=O)c1ccc(Cl)cc1 | 37.9 µM (active) | inactive | inactive | 53.6 µM (active) | inactive |  |  |
| O=C(O)CN1C(=O)/C(=C\c2ccccc2OCc2ccc(Cl)cc2)SC1=S | 37.9 µM (active) | inactive | inactive | 42.6 µM (active) | inactive |  |  |

| SMILES | Potency [1] | Potency [2] | Potency [3] | Potency [4] | Potency [5] | activation [3] | activation [5] |
| --- | --- | --- | --- | --- | --- | --- | --- |
| CCOc1ccc2oc(C(=O)N(C)CC(=O)Nc3ccc(OCC)c(OCC)c3)c(C)c2c1 | inactive | inactive | inactive | inactive | inactive |  |  |
| Cc1cc(C(=O)Nc2ccon2)c(C)o1 | inactive | inactive | inactive | 84.9 µM (active) | inactive |  |  |
| O=S(=O)(O)c1cc(O)c(N=Nc2ccc(O)cc2O)c2ccccc12 | 37.9 µM (active) | inactive | inactive | 21.3 µM (active) | inactive |  |  |
| Cc1[nH][nH]c(=O)c1C(c1c(C)[nH][nH]c1=O)c1cn(Cc2cccc3ccccc23)c2ccccc12 | 75.7 µM (active) | inactive | inactive | inactive | 12.6 µM (active) |  |  |
| CCC(Sc1nncn1C)C(=O)Nc1nnc(-c2ccc(Cl)cc2)s1 (stereo not given) | inactive | inactive |  | inactive |  | 5.37% [at 17.1 µM, percent relative to cAMP agonist control] | -0.401% [at 30.8 µM] |
| CCN1CCN(C2=CC3=CC(=C(C#N)C#N)CCC3CC2)CC1 (stereo not given) | inactive | 79.4 µM (active) | 100 µM (active) | 67.5 µM (active) | 10 µM (active) |  |  |
| CC(C)(C)OC(=O)N1CCN(C(=O)c2[nH]c(C(F)(F)F)nc2-c2ccccc2)CC1 | inactive | inactive | inactive | inactive | inactive |  |  |
| CCc1ccc(NC(=O)COC(=O)CCC2CCCC2)cc1 | inactive | inactive | inactive | inactive | inactive |  |  |
| O=S(=O)(O)c1ccc(N=NNc2ccc(Br)cc2)cc1 | inactive | inactive | inactive | 26.9 µM (active) | inactive |  |  |
| Cc1nc2c(C(=O)NCCC3=CCCCC3)c[nH]n2c(=O)c1Cl | 75.7 µM (active) | inactive | inactive | 6.75 µM (active) | inactive |  |  |
| Cc1cc2ccccn2c1C(=O)c1cccc(F)c1 | inactive | inactive | inactive | inactive | inactive |  |  |
| Cc1ccc(-c2ccc(CCC(=O)O)n2-c2ccc(C(C)C)cc2)cc1 | 75.7 µM (active) | inactive | inactive | inactive | inactive |  |  |
| O=S(=O)(Nc1nc2ccccc2nc1Nc1cccc(S(=O)(=O)N2CCCCC2)c1)c1ccccc1 | 56.2 µM (active) | inactive |  | inactive |  | 6.04% [at 17.1 µM, percent relative to cAMP agonist control] | 25.8% [at 30.8 µM] |
| Cn1c(N)c(C(=O)COC(=O)CCOc2ccc(C(C)(C)C)cc2)c(=O)n(C)c1=O | inactive | inactive | inactive | inactive | inactive |  |  |
| COc1cc2nc(N3CCNCC3)nc(N)c2cc1OC | inactive | inactive | 100 µM (active) | 67.5 µM (active) | inactive |  |  |
| O=C(COC(=O)COc1ccc(Cl)cc1Cl)NC1CCCC1 | inactive | inactive |  | inactive |  | 9.18% [at 17.1 µM, percent relative to cAMP agonist control] | -1.05% [at 30.8 µM] |
| Cn1/c(=N\NC(=O)C2CCCCC2)sc2ccccc21 | inactive | inactive | inactive | inactive | inactive |  |  |
| COc1ccc(S(=O)(=O)Nc2c(C)nn(C)c2C)cc1Br | inactive | inactive | inactive | inactive | inactive |  |  |
| Cc1ccc(CNC(=O)COc2ccc(C(=O)c3ccc(F)cc3)cc2)cc1 | inactive | inactive | inactive | inactive | inactive |  |  |
| CCOC(=O)c1c(-c2ccc(-c3ccccc3)cc2)csc1NC(=O)CCC(=O)O | 42.6 µM (active) | inactive | inactive | inactive | inactive |  |  |
| Cc1ccc(S(=O)(=O)NC2CC(=O)N(c3ccc4c(c3)OCCO4)C2)cc1 (stereo not given) | inactive | inactive |  | inactive |  | 3.34% [at 17.1 µM, percent relative to cAMP agonist control] | 22.6% [at 30.8 µM] |
| C/C(=N\NC(=O)CC#N)c1cc2ccc(O)cc2oc1=O | inactive | inactive |  | inactive |  | 2.05% [at 17.1 µM, percent relative to cAMP agonist control] | -21% [at 30.8 µM] |
| CCCOc1ccc(/C(O)=C2/C(=O)C(=O)N(c3ccccn3)C2c2ccc(OC)cc2)cc1C (stereo not given) | 33.8 µM (active) | inactive | inactive | inactive | inactive |  |  |
| COc1cccc(CNC(=O)COc2cc3c(c4oc(=O)cc(C)c24)CCC(C)(C)O3)c1 | inactive | inactive | inactive | inactive | inactive |  |  |
| Brc1ccc(N/N=C(/N=Nc2nn[nH]n2)c2ccccc2)cc1 | 33.8 µM (active) | inactive | inactive | inactive | inactive |  |  |
